# Bioassay records as filed in PubChem.
# An excerpt weighted towards active compounds, which were near 3.4% of everything screened.
# VDR inhibitor: inhibitors of human vitamin D receptor; 400,000 tested, 0.93% active; AID 504847; P11473; VDR-SRC2-3 peptide fluorescence polarization, 2 h; Potency, µM, for the others: max response, negative = inhibition, usual class: inhibitors; also: % is scaled to controls: 0 for no effect and ±100 for the full control effect
# Target sequence (P11473 whole entry, looked up): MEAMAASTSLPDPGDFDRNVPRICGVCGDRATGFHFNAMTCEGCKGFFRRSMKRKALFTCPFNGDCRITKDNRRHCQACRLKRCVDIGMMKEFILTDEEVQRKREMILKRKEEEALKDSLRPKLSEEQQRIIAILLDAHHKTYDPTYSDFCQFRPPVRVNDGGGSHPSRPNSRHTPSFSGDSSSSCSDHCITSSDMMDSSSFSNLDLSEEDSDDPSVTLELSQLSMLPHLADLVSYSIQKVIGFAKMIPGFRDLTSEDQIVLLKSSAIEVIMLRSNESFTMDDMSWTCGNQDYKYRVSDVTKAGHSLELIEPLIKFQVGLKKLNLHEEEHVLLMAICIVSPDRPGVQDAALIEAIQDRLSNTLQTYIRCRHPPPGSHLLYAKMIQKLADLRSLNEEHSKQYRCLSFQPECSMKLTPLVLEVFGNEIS
#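 Fluorescence polarization assay of small-molecule disruption of VDR binding to coregulator peptide SRC2-3. Compounds and controls pin-transferred, then read after 2 h incubation at ambient room temperature.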
# PKM2 act: increases activity of human pyruvate kinase M2; P14618; purified PKM2, Kinase-Glo ATP luminescence, activation; response scale: 0% is enzyme alone, no compound; Potency, µM (titrated, usually from 57.5 µM), without a hit: at the highest dose activation, most hits filed as activators; 260,000 tested, 0.34% active; also: % is scaled to controls: 0 for no effect and ±100 for the full control effect; nearly all actives have a fitted effect of over 55% in size
#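 Purified hPK-M2 (>95%) run at intermediate activity with 0.1 mM ADP and 0.5 mM PEP in 50 mM imidazole pH 7.2, KCl, MgCl2; 1 h room temperature. ATP formed read by Kinase-Glo luminescence; normalized to uninhibited and no-enzyme controls.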
# KAT2A inh: GCN5L2 (KAT2A) acetyltransferase inhibition | GCN5L2 HAT assay, ThioGlo1 CoA-SH fluorescence | Q92830 | 390,000 tested, 0.21% active | Potency, µM (titrated, usually from 58.9 µM), inactives show top-dose activity change, negative = inhibition, most hits filed as inhibitors | AID 504327; also: % is scaled to controls: 0 for no effect and ±100 for the full control effect
#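 GCN5L2 (20nM final) in 50mM HEPES, 0.1mM EDTA pH 7.5, 0.01% Tween-20 was preincubated 15 min at room temperature with compound, then given ThioGlo1 (50uM), H3(1-25) peptide (75uM) and acetyl-CoA (70uM); CoA-thiol fluorescence (Ex340/Em540) was read at 0 and 20 min.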
# GLS inhibitor: glutaminase GLS (human) inhibition; GLS enzymatic activity, qHTS titration; O94925; 410,000 tested, 0.21% active; Potency, µM (titrated, usually from 45.5 µM), for inactives: at the highest dose activity change, negative = inhibition, actives largely listed as inhibitors; also: % is scaled to controls: 0 for no effect and ±100 for the full control effect
#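 hKGA in 45 mM KH2PO4 (pH 8.2), 0.02% Tween-20 with compound, then 1mM L-Glutamine (stock as added) plus glutamate oxidase/HRP/Amplex red coupling mix. Fluorescence read initially and after 30 min at RT; signal change reflects glutamate formation.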
# PLK1 PBD block: inhibitors of human PLK1 polo-box domain binding; P53350; Plk1 PBD binding of FITC phosphopeptide, fluorescence polarization; Potency, µM, for the others: max response, negative = inhibition, hits mostly inhibitors; 360,000 tested, 2.8% active; AID 720504; also: series mostly up to about 57 µM; % is scaled to controls: 0 for no effect and ±100 for the full control effect; nearly all actives have a fitted effect of over 65% in size
# Mito fusion yeast: mitochondrial division inhibition or fusion activation. 320,000 tested, 0.23% active. AID 485298. Potency, µM (titrated, usually from 46.1 µM), without a hit: at the highest dose growth rescue (activation), usual class: activators. S. cerevisiae fusion-defective mutant growth rescue, CellTiterGlo 48 h; also: % of control where 0% means no effect; nearly all actives have a fitted effect of over 45% in size
#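 Read-out: ATP-based luminescence (CellTiterGlo, 10 min ambient) reporting growth of fusion-defective ts yeast after 48 hours at 37C on glycerol/ethanol YPEG medium in the presence of compound.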
# An asterisk follows results filed as active; ? = inconclusive; nt = no result given. Calls follow the shape of the dose curve; as a rule, active = well fitted curve in the direction sought with a large enough effect; inconclusive = small, poorly fitted or top-dose-only effect, or another doubt; inactive = no such curve, though single readings can be large; an effect the other way counts as inactive or inconclusive. Potency is read from the fitted curve at half-maximal effect.
SMILES,VDR inhibitor,PKM2 act,KAT2A inh,GLS inhibitor,PLK1 PBD block,Mito fusion yeast
CCCCCCCC/C=C/CCCCCCCC(=O)NCCOP(=O)(O)O,28µM*,nt,7.1µM*,nt,nt,nt
C=CCn1c(SCc2ccc(Cl)cc2)nc2c1c(=O)[nH]c(=O)n2C,-26%,6%,2%,-12%,-14%,20%
O=C(/C=C/c1ccccc1Cl)NC1CCCCC1,-6%,-1%,3%,0%,-19%,4%
CCOC(=O)N1CCN(c2ccc([N+](=O)[O-])cc2)CC1,-18%,-4%,0%,9%,-3%,14%
S=c1nccc(-c2ccc(Cl)cc2)[nH]1,?,-1%,?,?,1.5µM*,14%
Cc1nc2ccccc2n1Cc1ccccc1,15%,0%,-6%,-5%,-5%,-18%
COc1ccc(/C=C2/C(=O)N(c3nc4ccccc4s3)N=C2CSc2ccc(Cl)cc2)cc1,-3%,-10%,25%,-15%,8.4µM*,-3%
Cn1c(=O)c2c(O)c(Cc3ccccc3)c(=O)[nH]c2n(C)c1=O,-21%,-2%,-1%,?,0%,20µM*
COC(=O)c1ccc(NC(=S)N2CCN(C(=O)c3ccco3)CC2)cc1,-4%,-4%,-15%,-3%,19µM*,-1%
COc1ccccc1N1C(=O)CC(Sc2ccccc2N)C1=O (stereo unspecified),-1%,5%,0%,-4%,-11%,-15%
CC(=O)c1ccc(N2CCN(S(=O)(=O)c3cccc4nsnc34)CC2)cc1,-6%,7%,-3%,-13%,27µM*,0%
CC(NC(=O)c1ccc2c(c1)sc1nc(-c3ccccc3)cn12)C12CC3CC(CC(C3)C1)C2 (stereo unspecified),6%,nt,-5%,-10%,nt,nt
Cn1c(=O)cc(SCC(=O)NCCC2=CCCCC2)c2ccc(Cl)cc21,-14%,11%,-9%,-2%,-10%,-1%
CCOC(=O)c1sc(=S)n(C)c1N,9%,7%,-9%,47%,-2%,1%
CCNc1nc(C#N)nc(NCC)n1,-17%,nt,nt,nt,nt,nt
C=CC1=C(C(=O)O)N2C(=O)[C@@H](NC(=O)C(N=O)c3csc(N)n3)[C@H]2SC1 (stereo partly specified),45µM*,nt,-12%,?,nt,nt
C=CCn1c(=O)c2c(nc(Br)n2Cc2ccccc2Cl)n(C)c1=O,-4%,1%,-30%,-21%,30µM*,-7%
Cc1ccc(-c2cc(C(=O)NCCCN3CCOCC3)c3ccccc3n2)cc1,2%,nt,-6%,-6%,-3%,-5%
O=S1(=O)CC(O)C(N=Nc2c(O)n(Cc3ccccc3)c3ccccc23)C1 (stereo unspecified),?,-4%,-4%,?,13µM*,-8%
COc1ccc(NC(=O)CN2CCN(S(=O)(=O)c3ccc(Cl)cc3)CC2)cc1Cl,13%,-1%,-4%,-1%,-11%,-2%
CC(C)C[C@H](NC(=O)C1CC(=O)N(c2ccc3c(c2)OCO3)C1)C(=O)NC1CCCCC1 (stereo partly specified),1%,nt,-3%,-8%,1%,0%
Cn1c(=S)ccc2ccccc21,-26%,4%,-11%,-17%,27µM*,-15%
O=C(NC(=S)Nc1cc(S(=O)(=O)N2CCOCC2)ccc1O)c1ccco1,?,-1%,-3%,-6%,12µM*,0%
CN(C)c1ccc(-c2ccc3ncnc(-n4ccnc4)c3c2)cc1,16µM*,nt,25µM*,nt,nt,nt
CCn1ncc(Br)c1C(=O)Nc1sc2c(c1C(N)=O)CCC2,-14%,-4%,8%,12%,-12%,20µM*
SMILES,VDR inhibitor,PKM2 act,KAT2A inh,GLS inhibitor,PLK1 PBD block,Mito fusion yeast
Cc1ccc(S(=O)(=O)N2CCCC(c3nc4c(nnn4Cc4ccc5c(c4)OCCO5)c(=O)[nH]3)C2)cc1 (stereo unspecified),2%,nt,-12%,17%,-1%,3%
COc1ccc2c(c1)[C@]1(C)CCC(=O)C[C@H]1CC2,-13%,nt,-19%,nt,nt,nt
Cn1cc(C(=O)C(=O)NC2CC2)c2ccccc21,-6%,nt,nt,-7%,27µM*,nt
COc1ccc(NC(=O)CSc2n[nH]c(N)n2)c([N+](=O)[O-])c1,-6%,14µM*,-7%,13%,0%,-1%
Cc1ccnc(NC(=O)c2ccccc2[N+](=O)[O-])c1,6%,0%,-10%,-5%,9.5µM*,1%
Cc1nc2ccccc2c(C)c1C(=O)c1ccccc1,-17%,2%,-2%,-16%,24µM*,6%
Cc1ccccc1-c1ccc2ncnc(-n3ccnc3)c2c1,14µM*,nt,-14%,nt,nt,nt
CN1CCN(C(=O)c2nc3ccc(Cl)cc3[nH]2)CC1,nt,-4%,nt,nt,nt,nt
Cc1cc2c(cc1S(=O)(=O)Nc1cccc(C)c1C)n(C)c(=O)c(=O)n2C,-19%,0.5µM*,-11%,55%,2%,-4%
CCCCCC(=O)Nc1ccc(-c2csc(C)n2)cc1,-5%,-19%,0%,6%,-4%,5%
CCOC(=O)c1c(-c2ccccc2Cl)csc1NC(=O)c1cc(S(=O)(=O)N2CCOCC2)ccc1C,-13%,-2%,-9%,0%,11µM*,10%
CCN1CCN(c2ccc(S(=O)(=O)N3CCOCC3)cc2NC(=O)c2sccc2C)CC1,-9%,nt,1%,-1%,-14%,1%
O=C(NCCOc1ccccc1F)c1ccc2c(=O)n3c(nc2c1)CCC3,10%,nt,-6%,-2%,-4%,0%
C=CCn1c(SCC(=O)Nc2nnc(C)s2)nnc1-c1cccnc1,-3%,-1%,-4%,-16%,21µM*,2%
O=C(O)CCSc1ccccn1,-9%,0%,-1%,6%,13µM*,-1%
COc1c2c(cc3c1C(NC(N)=O)[N+](C)(C)CC3)OCO2 (stereo unspecified),0%,nt,nt,nt,nt,nt
COc1ccc(/C=C/C(=O)OCC(=O)Nc2ccc(N3CCOCC3)cc2)cc1,-10%,0%,2%,-5%,-16%,2%
Cc1ccc2c(c1)c1ccc3c(c1n2C)C(=O)C=CC3=O,50µM*,?,-25%,-21%,19µM*,-10%
COCCCC1CCN(Cc2cn[nH]c2-c2cc(OC)c(OC)c(OC)c2)CC1,-16%,-1%,-5%,-2%,3%,2%
